Results published in PubChem BioAssay.
Active and inactive are the calls of the source.

Columns and labels:
[1] = compounds binding Alexa647 anti-His antibody – biochemical, small-molecule microarray, 635 nm fluorescence, artefact control for SMM control protein annotation, primary screen (AID 1128); conditions: higher = more signal;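 also: score merges feature fluorescence with signal-to-noise for each printed compound spot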
[2] = test system: Human papillomavirus type 1a E7 protein (residues 1-88); experiment: HPV1a E7 small-molecule binders, primary screen, biochemical, small-molecule microarray, residues 1-88, 635 nm (AID 1129); conditions: small-molecule microarray binding, fluorescence 635 nm; higher = more signal
[3] = target: Focal adhesion kinase 1 (Homo sapiens) (UniProt Q05397); experiment: PTK2 protein binding on printed compound slides – biochemical, small-molecule microarray, 635/667 nm fluorescence, BSA, DTT, primary screen (AID 1130); conditions: 635 nm fluorescence, higher = more signal;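 also: composite of spot emission at 667 nm and signal to noise over triplicate slides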
[4] = test system: Fibrinogen (Alexa647-labelled); experiment: Alexa647-fibrinogen binding to printed small molecules – biochemical, small-molecule microarray, 635/667 nm fluorescence, artefact control for SMM control-protein annotation, profiling panel (AID 1131); conditions: fibrinogen-A647 binding fluorescence, higher = more signal;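 also: z-score merges 667 nm fluorescence with per-spot signal-to-noise over triplicate slides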
[5] = target: Follistatin (Homo sapiens) (UniProt P19883); experiment: FST protein binding to printed compounds – biochemical, small-molecule microarray, 635/667 nm fluorescence, primary screen (AID 1132); conditions: 635 nm fluorescence, higher = more signal
[6] = target: Fibroblast growth factor 2 (Homo sapiens) (UniProt P09038); experiment: basic fibroblast growth factor binding to printed compounds – biochemical, small-molecule microarray, 635/667 nm fluorescence, primary screen (AID 1133); conditions: FGF2, fluorescence 635/667, higher = more signal
[7] = JC-1 mitochondrial potential readout, lung cancer cells – cell-based, A549, JC-1 fluorescence, basal, 24 h, 100 nL, profiling panel (AID 1138); conditions: higher = more signal;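 also: A549 lung adenocarcinoma cells under basal conditions with no added stimulus; test concentration not given here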
Lefty1 = Lefty1 protein binding to printed compounds – biochemical, small-molecule microarray, 635/667 nm fluorescence, primary screen (AID 1139); conditions: fluorescence 635/667, higher = more signal
[8] = test system: wheat germ agglutinin (Triticum aestivum), Alexa647-labelled; experiment: Alexa647-WGA lectin binding to printed small molecules – biochemical, small-molecule microarray, 635/667 nm fluorescence, artefact control for SMM control-protein annotation, profiling panel (AID 1140); conditions: WGA-A647 binding, 635 nm fluorescence, higher = more signal;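 also: score merges 667 nm feature emission with signal to noise over triplicate slides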
[9] = target: Luciferin 4-monooxygenase (Photinus pyralis) (UniProt P08659); experiment: inhibition of purified Photinus pyralis luciferase – biochemical, luminescence, purified enzyme, 2006 set, primary screen (AID 1141); conditions: purified firefly luciferase, SteadyGlo luminescence, 30 min; higher = more signal, called active from +8 up or from −8 down;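 also: cell-free assay with purified firefly luciferase at 100 ng per well in PBS; test concentration not given here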
Chain of Luciferin 4-monooxygenase (Photinus pyralis) (P08659 whole entry, looked up): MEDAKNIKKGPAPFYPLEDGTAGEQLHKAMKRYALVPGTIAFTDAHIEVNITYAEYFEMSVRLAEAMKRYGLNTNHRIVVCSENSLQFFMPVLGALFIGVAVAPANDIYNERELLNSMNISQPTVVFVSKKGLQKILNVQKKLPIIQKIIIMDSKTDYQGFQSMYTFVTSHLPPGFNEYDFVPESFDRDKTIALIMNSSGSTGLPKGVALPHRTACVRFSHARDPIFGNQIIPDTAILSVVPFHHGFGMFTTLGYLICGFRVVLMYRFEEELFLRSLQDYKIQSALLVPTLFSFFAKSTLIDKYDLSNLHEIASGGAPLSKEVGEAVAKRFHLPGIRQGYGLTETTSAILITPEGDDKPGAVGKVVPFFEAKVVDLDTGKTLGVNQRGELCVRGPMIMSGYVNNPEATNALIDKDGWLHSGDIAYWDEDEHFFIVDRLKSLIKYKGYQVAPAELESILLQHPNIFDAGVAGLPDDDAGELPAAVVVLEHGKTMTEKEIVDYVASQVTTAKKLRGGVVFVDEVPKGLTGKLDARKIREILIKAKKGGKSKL

Chain of Fibroblast growth factor 2 (Homo sapiens) (P09038 whole entry, looked up): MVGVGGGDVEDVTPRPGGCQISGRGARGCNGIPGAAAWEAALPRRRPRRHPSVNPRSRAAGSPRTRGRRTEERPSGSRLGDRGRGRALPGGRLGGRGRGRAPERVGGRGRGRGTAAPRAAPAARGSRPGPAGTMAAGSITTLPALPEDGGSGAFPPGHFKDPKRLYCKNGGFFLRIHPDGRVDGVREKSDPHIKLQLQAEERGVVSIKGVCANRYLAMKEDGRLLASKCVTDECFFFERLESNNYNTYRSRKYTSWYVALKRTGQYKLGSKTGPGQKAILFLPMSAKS
Chain of Follistatin (Homo sapiens) (P19883 whole entry, looked up): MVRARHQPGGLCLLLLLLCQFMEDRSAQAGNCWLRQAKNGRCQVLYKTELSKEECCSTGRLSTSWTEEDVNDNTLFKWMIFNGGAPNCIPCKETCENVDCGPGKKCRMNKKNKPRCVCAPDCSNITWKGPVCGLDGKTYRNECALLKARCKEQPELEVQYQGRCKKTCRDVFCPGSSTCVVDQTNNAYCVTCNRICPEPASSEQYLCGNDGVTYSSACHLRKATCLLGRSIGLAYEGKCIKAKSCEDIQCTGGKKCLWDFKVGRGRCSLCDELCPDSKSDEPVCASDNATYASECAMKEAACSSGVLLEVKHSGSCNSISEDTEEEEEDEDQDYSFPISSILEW
Chain of Focal adhesion kinase 1 (Homo sapiens) (Q05397 whole entry, looked up): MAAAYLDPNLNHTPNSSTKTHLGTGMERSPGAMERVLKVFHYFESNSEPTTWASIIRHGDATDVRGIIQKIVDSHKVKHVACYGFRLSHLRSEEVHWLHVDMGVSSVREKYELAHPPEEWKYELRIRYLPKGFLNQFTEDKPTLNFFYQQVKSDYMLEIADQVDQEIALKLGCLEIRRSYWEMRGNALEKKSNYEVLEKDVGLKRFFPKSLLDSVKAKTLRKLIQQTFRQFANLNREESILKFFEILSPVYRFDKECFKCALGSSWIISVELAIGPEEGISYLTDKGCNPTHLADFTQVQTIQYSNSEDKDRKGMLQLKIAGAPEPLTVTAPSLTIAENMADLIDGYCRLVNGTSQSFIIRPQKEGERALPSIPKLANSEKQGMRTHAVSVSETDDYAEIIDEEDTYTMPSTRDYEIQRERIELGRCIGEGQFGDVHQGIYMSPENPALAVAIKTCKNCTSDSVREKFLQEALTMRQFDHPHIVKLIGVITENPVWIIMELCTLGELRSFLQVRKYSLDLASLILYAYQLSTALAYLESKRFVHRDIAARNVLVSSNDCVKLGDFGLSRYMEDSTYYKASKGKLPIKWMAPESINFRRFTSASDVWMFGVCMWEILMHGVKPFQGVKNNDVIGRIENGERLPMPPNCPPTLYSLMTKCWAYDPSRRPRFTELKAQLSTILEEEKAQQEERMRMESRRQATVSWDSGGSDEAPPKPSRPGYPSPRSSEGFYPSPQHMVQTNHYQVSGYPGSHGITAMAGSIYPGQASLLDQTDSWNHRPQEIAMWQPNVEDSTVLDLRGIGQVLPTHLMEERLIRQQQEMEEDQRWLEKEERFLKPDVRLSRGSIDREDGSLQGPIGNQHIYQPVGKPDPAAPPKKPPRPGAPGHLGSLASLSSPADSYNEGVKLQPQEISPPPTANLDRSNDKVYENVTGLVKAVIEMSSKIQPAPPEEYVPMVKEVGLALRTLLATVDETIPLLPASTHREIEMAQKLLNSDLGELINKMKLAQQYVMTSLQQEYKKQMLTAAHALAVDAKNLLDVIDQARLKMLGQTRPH

Row | SMILES | composite z-score [1] | composite z-score [2] | composite z-score [3] | composite z-score [4] | composite z-score [5] | composite z-score [6] | z-score [7] | composite z-score (Lefty1) | composite z-score [8] | z-score [9]
1 | CCCC[C@H]1OB(O)C[C@H]2C1=C(C)C[C@H]1C(=O)N(C)C(=O)[C@H]12 | -0.0755 | 0.739 | 0.248 | 0.615 | 0.931 | 1.31 | 0.445 | 0.794 | 0.556 | -0.769 (inactive)
2 | CCOC(=O)[C@H](Cc1ccccc1)NC(=O)CCC1CC(OC(=O)NCc2ccc3c(c2)OCO3)CC2(CCCC(COC(=O)NCC3CCCCC3)O2)O1 (stereo not given in full) | 0.273 | 1.18 | 0.188 | 0.91 | 0.904 | 0.48 | 0.491 | 0.876 | 0.206 | 0.986 (inactive)
3 | O=C1[C@H]2[C@H]3[C@H](O)[C@H](O)CC(=NOCc4ccccc4)[C@@H]3CC[C@H]2C(=O)N1Cc1ccccc1 | -0.0529 | 0.719 | 0.166 | -0.757 | 0.371 | 0.47 | -0.806 | 0.597 | 0.0885 | 1.09 (inactive)
4 | CCN(CC)c1ccc(N2CC=CC34O[C@@H]5/C=C\CCC(C)OC(=O)C5[C@H]3C(=O)N(CCCO)[C@@H]4C2=O)cc1 (stereo not given in full) | 0.494 | -0.191 | -0.216 | -0.892 | -0.247 | -0.615 | 0.881 | -0.784 | -0.529 | -0.936 (inactive)
5 | CC(C)(C)N1CC=CC23O[C@@H]4C=CCCOC(=O)C4[C@H]2C(=O)N(CCCCCO)[C@@H]3C1=O (stereo not given in full) | 0.373 | 0.233 | -0.441 | -1.67 | -0.435 | -0.51 | 0.678 | 0.887 | 0.671 | -0.789 (inactive)
6 | CC(C)[C@@H](OCc1ccccc1)[C@H](C)C=NO[C@H](C)c1cn([C@H](CO)Cc2ccccc2)nn1 | 0.424 | 0.222 | -0.238 | 0.286 | 0.171 | 0.446 | 0.506 | 0.913 | 0.106 | -1.62 (inactive)
7 | C[C@@H](c1ccccc1)N1C(=O)[C@H]2[C@H]3[C@H](O)C=CC(=O)[C@@H]3CC[C@H]2C1=O | 0.299 | 0.492 | -0.0464 | 0.392 | 0.503 | 0.104 | 0.107 | 0.752 | 0.204 | -0.62 (inactive)
8 | COCCCNC(=O)[C@]1(Cc2ccccc2)N=C(c2ccc(OCCCO)cc2)O[C@@H]1c1ccccc1 | 1.26 | 1.23 | 1.03 | 0.99 | 0.355 | 0.827 | 0.549 | -0.334 | 1.09 | -0.515 (inactive)
9 | C[C@@H](c1ccccc1)N1C(=O)[C@H]2[C@H]3[C@H](O)[C@H](O)CC(=NOC[C@@H](O)COCc4ccco4)[C@@H]3CC[C@H]2C1=O | -0.623 | -0.604 | 0.126 | 0.448 | -0.761 | -0.728 | -0.62 | -0.809 | 0.112 | 0.558 (inactive)
10 | CC(=O)C[C@H](O)[C@@H](NC(=O)OC(C)(C)C)C(C)C | -0.0599 | -1.54 | -0.352 | -0.454 | -0.118 | -0.312 | -0.824 | 0.304 | -0.644 | 0.364 (inactive)
11 | COCC(=C=CC[C@@H](O)c1ccccc1OCCO)CCO | 0.0272 | 0.534 | 0.208 | 0.664 | 0.768 | 1.46 | 1.51 | 0.409 | -0.0571 | -2.02 (inactive)
12 | C#CCCCON=C1C[C@@H](O)[C@@H](O)[C@@H]2[C@@H]3C(=O)N(Cc4ccccc4)C(=O)[C@@H]3CC[C@H]12 | 0.0056 | 0.126 | 0.256 | -0.307 | 0.592 | 0.171 | -0.732 | 0.582 | 0.253 | 0.883 (inactive)
13 | O=C1C2C=CC(C(O)c3ccc([N+](=O)[O-])cc3)N(Nc3ccc([N+](=O)[O-])cc3)C2C(=O)N1c1ccccc1 (stereo not given) | 0.953 | 1.24 | 0.719 | 0.952 | -0.0127 | -0.519 | -1.95 | -0.139 | 1.37 | 0.319 (inactive)
14 | Cn1c(=O)n2n(c1=O)[C@H]1[C@H](O)[C@@H]3O[C@@H]3C(=NOC[C@@H](O)COCc3ccco3)[C@H]1CC2 | -0.272 | 0.722 | 0.0225 | 0.617 | 0.357 | 0.468 | 0.596 | 0.777 | -0.0253 | -0.508 (inactive)
15 | COc1ccc(O[C@H]2C=C[C@@H](c3ccccc3)O[C@@H]2CON=C[C@@H](C)[C@H](OCc2ccccc2)C(C)C)cc1 | 0.901 | -1.26 | -0.302 | -1.41 | -0.675 | -0.76 | 1.96 | -0.214 | 0.12 | 0.0017 (inactive)
16 | CC(C)CN1CCc2nc(-c3ccccc3)c3c(c2CC1)CO[C@@H](C)C3 | 0.21 | 0.103 | 0.101 | 0.418 | 0.587 | 0.478 | 0.186 | 0.435 | 0.22 | -0.227 (inactive)
17 | COCCCNC(=O)[C@]1(CCC(=O)OC(C)(C)C)N=C(c2ccc(OCCCO)cc2)O[C@@H]1c1ccccc1N=[N+]=[N-] | 1.96 | 1.23 | 0.688 | 1.03 | 1.28 | 0.894 | 0.6 | 0.735 | 0.778 | -12 (active)
18 | CN1C(=O)C2C=CC(C(O)c3ccc(Br)cc3)N(N(c3ccccc3)c3ccccc3)C2C1=O (stereo not given) | 0.373 | 0.77 | 0.704 | 0.312 | 0.502 | -0.538 | 1.34 | -0.409 | 0.585 | -0.495 (inactive)
19 | N#Cc1ccc(NN2C(C(O)c3cccc4ccccc34)C=CC3C(=O)N(c4ccccc4)C(=O)C32)cc1 (stereo not given) | 1.06 | 1.24 | 0.413 | 0.965 | 1.23 | -0.24 | 1.11 | 0.279 | 1.24 | 0.512 (inactive)
20 | CC(C)=CCCC(C)=CCON=C1C[C@@H](O)[C@@H](O)[C@@H]2[C@@H]3C(=O)N(C[C@@H]4CCCO4)C(=O)[C@@H]3CC[C@@H]12 | 0.875 | 1.13 | 0.121 | 0.971 | 1.06 | 1.07 | -0.26 | 1.26 | 0.59 | 0.722 (inactive)
21 | CCCCc1nc2c(c3c1C[C@H](C)OC3)CN(CCC(C)C)CC2 | 0.965 | 1.13 | 0.0171 | 0.928 | 0.818 | 0.732 | 1.8 | 1.17 | 0.399 | -0.438 (inactive)
22 | COCCNC(=O)OCC1CCCC2(CC(OC(=O)NCCc3ccc(F)cc3)CC(CCC(=O)N[C@@H](C)C(=O)OC)O2)O1 (stereo not given in full) | 1 | 1.12 | 0.104 | 0.895 | 1.26 | 1.18 | 1.28 | 0.969 | 0.618 | 0.349 (inactive)
23 | CO[C@H]1COC(=O)[C@H](C)NC(=O)[C@@H](C)COC(=O)CC=C[C@@H]1C | -0.133 | -0.0179 | -0.274 | -0.177 | 0.598 | 1.34 | -0.855 | 0.572 | -0.114 | 0.514 (inactive)
24 | C=CC[C@@H]1C=C[C@H](ON=C(C)CCN2CCc3nc(CC)c(CC)cc3C2)[C@@H](CO)O1 | 0.242 | -0.202 | -0.191 | -1.5 | 1.3 | 0.466 | 2.17 | 1.48 | 0.0749 | 0.624 (inactive)
25 | O=C1[C@H]2[C@H]3[C@H](O)[C@H](O)CC(=NO[C@@H]4O[C@H](CO)[C@@H](O)[C@H](O)[C@H]4O)[C@H]3CC[C@H]2C(=O)N1Cc1ccccc1 | 0.0948 | 0.768 | 0.0406 | -0.187 | -0.179 | 0.389 | -0.252 | 0.358 | -0.0816 | 0.589 (inactive)
26 | C=CC[C@]1(C(=O)NCc2ccccc2)N=C(c2ccc(OCCCO)cc2)O[C@H]1c1ccccc1 | -0.158 | 1.22 | 0.115 | 0.632 | 0.431 | -0.35 | 0.453 | -0.0085 | 0.366 | 0.185 (inactive)
27 | CN1C(=O)[C@@]2(CCC(=O)OC(C)(C)C)N=C(c3ccc(OCCCO)cc3)O[C@H]2c2ccccc21 | 1.87 | 1.17 | 0.102 | 0.411 | 1.36 | 0.611 | 1.33 | 0.369 | 0.761 | -2.62 (inactive)
